Sampled rows, rich in hits. Any-hit rate of the full collection: about 4.1%.
MBD2 DNA inh: MBD2-methylated oligo binding inhibition | Q9UBB5 | TR-FRET, MBD2 binding to methylated oligonucleotide | inhibition, % at 4.4 µM | 370,000 tested, 0.31% active; in the data active = inhibition above about 13%
ABHD5-PLIN5 inh: blocks binding of human ABHD5 to perilipin-5; Q00G26+Q8WTS1; Split G. princeps luciferase complementation, luminescence, 4 h; inhibition, % at 4 µM; 360,000 tested, 0.78% active;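 active = inhibition above the mean inhibition across every tested compound plus 3 SD, cut at about 22% in these data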;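 also: 0% = DMSO only wells and the 100% control is not disclosed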
UHRF1 binding: UHRF1 methyl-DNA binding inhibition. 370,000 tested, 0.75% active. inhibition, % at 4.4 µM. Q96T88. UHRF1 binding to methylated oligo, TR-FRET; in the data active = inhibition above about 21%;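 also: UHRF1 SRA domain binding a hemimethylated CpG hairpin DNA probe; 0% = median of test compound wells and 100% = reference inhibitor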
LEDGF integ inh: blocks HIV-1 LEDGF/p75-dependent DNA integration | AID 743269 | 370,000 tested, 0.64% active | inhibition, % at 3.7 µM | TR-FRET IN-LEDGF/p75 DNA integration, Eu/Cy5;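 active = inhibition above the screen-wide mean plus 3 SD, cut at about 13% in these data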;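 also: signal is the Cy5 over europium emission ratio at 671 and 618 nm; 0% = plate median of compound wells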
PRMT1 inh: PRMT1 (human) inhibition, primary screen; Q99873; recombinant PRMT1, activity-based probe fluorescence polarization; inhibition, % at 2.79 µM; 370,000 tested, 1.3% active; AID 652257;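 active = inhibition above about 21% made by adding two undisclosed values, limit read from the data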
Target sequence (Q99873 whole entry, looked up): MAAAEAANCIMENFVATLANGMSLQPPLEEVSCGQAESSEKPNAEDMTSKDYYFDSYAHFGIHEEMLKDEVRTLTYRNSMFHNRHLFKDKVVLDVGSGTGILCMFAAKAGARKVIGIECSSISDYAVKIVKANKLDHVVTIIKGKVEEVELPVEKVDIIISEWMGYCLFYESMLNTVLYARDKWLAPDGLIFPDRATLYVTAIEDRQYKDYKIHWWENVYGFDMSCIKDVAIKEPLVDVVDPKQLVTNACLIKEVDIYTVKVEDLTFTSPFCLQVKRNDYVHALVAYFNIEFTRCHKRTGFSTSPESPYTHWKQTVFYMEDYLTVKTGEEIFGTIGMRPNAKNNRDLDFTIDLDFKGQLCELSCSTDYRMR
rCAG binder: r(CAG) repeat RNA binding. TO-PRO-1 dye displacement fluorescence. inhibition, % at 3 µM. 370,000 tested, 1.3% active. AID 651821;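 active = inhibition above the plate cutoff, the mean of all test compounds on that plate plus 3 SD, cut at about 35% in these data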;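 also: 0% = DMSO alone and 100% = 100 µM mitoxantrone as full dye displacement; higher means more dye released from RNA so lower well fluorescence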
rCAG binder conf: r(CAG) RNA repeat binding, confirmation | shares compounds with rCAG binder | TO-PRO-1 dye displacement fluorescence | inhibition, % at 3 µM | 4,300 tested, 70% active | AID 652065;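 active = inhibition above a per-plate cutoff, the mean inhibition of sample wells plus 3 SD, cut at about 35% in these data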;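 also: loss of TO-PRO-1 fluorescence as compound displaces dye from 1x1 AA loop RNA; 0% = DMSO only wells and 100% = 100 µM mitoxantrone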
dCAG dye counter: counter-screen for rCAG RNA binders: DNA CAG dye complex inhibitors | shares compounds with rCAG binder | d(CAG) DNA oligo TO-PRO-1 dye displacement, fluorescence | inhibition, % at 3 µM | 4,300 tested, 94% active | AID 652068;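 active = inhibition above its plate's cutoff, the mean test-well inhibition plus 3 SD, cut at about 4.8% in these data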;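 also: 0% = DNA dye mix with DMSO and 100% = 100 µM mitoxantrone; hits displace the dye from DNA and so lower well fluorescence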
dCAG dye DR: disrupts DNA CAG TO-PRO-1 complex in dose response. shares compounds with rCAG binder. DNA CAG/GTC duplex TO-PRO-1 dye displacement fluorescence. IC50, µM. 250 tested, 20% active. AID 686960; in the data active = IC50 below about 10 µM
The depositor's hits bear a star; i = inactive; / = no result shown; ! = a repeat was not active.

SMILES	MBD2 DNA inh	ABHD5-PLIN5 inh	UHRF1 binding	LEDGF integ inh	PRMT1 inh	rCAG binder	rCAG binder conf	dCAG dye counter	others
C[C@H]1C2CC(OC(=O)Nc3cccc(Cl)c3)C(C2)[C@H]2CCCCN21 (some centres not stated)	2.2	/	0.3	-4.2	0.7	4.5	/	/
O=C(CSc1ccccn1)Nc1ccc(NC(=O)CSc2ccccn2)cc1	-0.2	-1.8	2.0	-5.2	1.5	-2.5	/	/
O=C1NC(c2cc(Cl)cc([N+](=O)[O-])c2O)Nc2ccccc21 (configuration not stated)	-5.7	-4.0	-1.2	-0.4	3.1	34.6*	79.7*	45.5*
COCCCn1c(=O)/c(=C\c2cccc(OC)c2OC)s/c1=C(/C#N)C(=O)Nc1ccc(C(=O)O)cc1	-1.0	-8.7	2.6	-3.4	9.7	52.4*	73.0*	34.1*
C=CCOC(=O)N[C@H](c1ccc2ccccc2c1)[C@H](C)/C=C/CC(=O)OC	1.1	/	-0.4	-1.2	-0.6	0.9	/	/
COC(=O)c1c(N2C(=O)Nc3ccccc3N2O)sc(C)c1C	-1.9	6.3	-5.1	3.5	-2.8	7.5	/	/
COc1ccc(Nc2nc(-c3ccccc3O)nc3ccccc23)cc1	-0.1	-6.4	-3.9	0.3	-0.9	37.7*	21.4	6.9*
COc1cc2c(cc1OC)C(c1ccccc1)N(Cc1ccc(S(=O)(=O)NC(=O)c3ccco3)cc1)CC2 (configuration not stated)	3.5	9.1	15.9	4.3	6.8	39.8*	39.4*	11.3*
FC(F)(F)c1ccccc1/C=N/n1c(COc2ccccc2)n[nH]c1=S	-3.1	-4.7	-1.2	-2.5	20.6	44.5*	27.9	5.5*
c1cn2c(NC3CCCCC3)c(-c3ccc(SC4CCCCC4)cc3)nc2cn1	-3.7	-7.7	-1.8	-0.2	0.4	49.7*!	36.8*	8.3*	dCAG dye DR=>29.9
O=C(C(=O)N1CCN(C(=O)c2ccccc2C(F)(F)F)CC1)c1cccc(C(F)(F)F)c1	-6.2	/	-0.2	-1.9	2.6	-1.4	/	/
COc1ccccc1NS(=O)(=O)c1cc(C(=O)Nc2ccc(S(=O)(=O)Nc3onc(C)c3C)cc2)ccc1C	3.1	-5.1	6.1	0.3	2.2	69.8*	78.1*	30.4*	dCAG dye DR=i
O=C1C=C(Nc2ccc(F)cc2)c2ccccc2C1=O	-18.0	1.8	-6.3	7.8	-0.5	6.0	/	/
CCn1c(-c2ccccc2)c(C(=O)CCl)c2ccccc21	0.8	-1.9	-2.0	0.1	0.8	-2.4	/	/
COc1cc(/C=C2/SC(=O)NC2=O)ccc1OCc1ccccc1	-2.5	19.7	1.5	2.0	7.8	59.2*	50.7*	12.8*
COc1ccc(C(=O)Nc2nnc(S(=O)(=O)N(C)Cc3ccccc3)s2)cc1	-2.0	-0.6	1.7	2.2	0.3	5.3	/	/
O=S1(=O)CC2c3ccc(F)cc3CN2CN1C1CCCC1 (configuration not stated)	5.8	/	0.4	0.4	6.2	9.6	/	/
C[C@H]1CN([C@@H](C)CO)C(=O)CCCn2cc(nn2)CO[C@@H]1CN(C)S(=O)(=O)c1cn(C)cn1	0.6	/	0.5	-1.5	1.3	-1.2	/	/
C=CS(=O)(=O)N(Cc1ccc(F)cc1)C(=C)C(=O)OC	3.5	/	-0.1	-2.0	5.1	2.7	/	/
COCCN1Cc2cc(C(=O)OC)c3c(c2C1=O)c1cc(OC)ccc1n3S(C)(=O)=O	-5.9	/	1.8	2.9	0.9	10.6	/	/
CC(=O)c1coc2c1cc(O)c1ccccc12	-3.0	1.5	1.1	-1.9	1.5	2.8	/	/
CCc1ccc([C@@H]2CC=C(C(=O)O)[C@H](c3ccc(Cl)cc3)N2S(=O)(=O)c2ccc(C)cc2)cc1	2.7	-5.6	-2.1	0.3	3.5	83.2*	84.8*	54.3*
NC(Cc1ccc(C(F)(F)F)cc1)c1csc(NC(=O)Nc2ccccc2)n1 (configuration not stated)	1.1	-4.3	1.3	4.8	8.4	35.0*	16.3	7.5*
CCOC(=O)/C(=C\c1ccc(N2CCC(c3ccccc3)=N2)cc1)C(C)=O	6.9	10.1	1.2	2.1	3.2	-0.6	/	/
Cc1c(Cc2ccccc2)c(=O)oc2c(C)c(OCC(=O)N[C@@H](Cc3ccccc3)C(=O)O)ccc12	3.7	6.9	1.5	-1.4	3.2	46.6*	69.7*	29.1*	dCAG dye DR=i
SMILES	MBD2 DNA inh	ABHD5-PLIN5 inh	UHRF1 binding	LEDGF integ inh	PRMT1 inh	rCAG binder	rCAG binder conf	dCAG dye counter	others
O=c1[nH]c(/C=C\c2cccnc2)c([N+](=O)[O-])c(=O)[nH]1	3.2	4.7	-2.4	-0.6	0.5	3.0	/	/
COc1ccccc1/C=C/C(=O)Nc1ccc(S(=O)(=O)Nc2cc(C)on2)cc1	-0.3	1.1	-1.7	0.6	-1.6	53.4*	48.4*	11.6*
O=C(O)c1ccccc1N1C(=O)C2C3c4ccccc4C(Br)(c4ccccc43)C2C1=O (configuration not stated)	-3.4	-6.2	0.2	7.5	-1.6	34.7*	26.8	4.5*
O=C(N=c1ccn(-c2nc3ccccc3nc2NS(=O)(=O)c2ccccc2)cc1)c1cccs1	-0.1	12.1	-0.1	1.6	-0.5	2.5	/	/
CCc1ccc([C@@H]2CC=C(C(=O)O)[C@H](c3ccc(C)cc3)N2S(=O)(=O)c2ccc(C)cc2)cc1	1.4	6.5	1.1	-0.9	2.0	79.0*	82.3*	49.7*
COC(=O)C(CN)CN1C(=O)c2ccccc2C1=O (configuration not stated)	-5.2	/	-1.5	3.1	-0.7	0.9	/	/
CCOC(=O)C1=C(C)NC(SCc2cc(=O)[nH][nH]2)=C(C#N)C1c1cccs1 (configuration not stated)	-4.0	-6.3	-6.7	5.0	6.7	58.7*	39.1*	17.2*
NCc1csc(NC(=O)Nc2cccc(C(F)(F)F)c2)n1	3.5	4.0	0.0	-0.3	2.1	53.4*	50.5*	10.8*	dCAG dye DR=>29.9
CCCCCCc1c(C)c2ccc(OCC(=O)N[C@@H](Cc3ccccc3)C(=O)O)cc2oc1=O	1.0	-0.1	-0.1	5.4	-0.1	46.4*	75.6*	31.1*	dCAG dye DR=i
N#CCCN(C(=O)COC(=O)c1cccc(S(=O)(=O)Nc2ccc([N+](=O)[O-])cc2)c1)c1ccccc1	-6.0	3.1	-3.4	0.7	-3.9	77.1*	77.0*	34.9*
Cc1ccc(S(=O)(=O)NC(=O)Cn2nnc(-c3ccccc3)c2COc2ccc3ccccc3c2)cc1	3.6	-1.6	4.1	3.0	6.9	79.9*	85.6*	49.9*
COC(=O)c1cc2c(c3c4cc(OC)ccc4n(C(=O)c4ccccc4)c13)C(=O)N(Cc1ccco1)C2	-5.5	/	-3.0	3.3	9.2	31.7	/	/
O=[N+]([O-])c1cc(S(=O)(=O)O)cc([N+](=O)[O-])c1NN(c1ccccc1)c1ccccc1	-5.6	-6.7	0.4	0.0	4.4	48.4*	35.6*	10.8*
Cc1ccc(/C=N/Nc2cccc(C(=O)O)c2)s1	-2.1	-1.6	1.8	8.2	12.2	35.7*	19.1	4.8*

Source: PubChem
